# According to PubChem BioAssay (NCI):
# Where “and” joins values, the source holds several entries; their conditions need not be identical. Equal values may be shown once. Compounds without any hit were thinned out: in the full panel of roughly 83,000, 20% have a hit.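 96-well plates, one dose, 48 hours. Percent growth reported; active if below 10.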 Calls of active or inactive are those of the source.
# Tests used:
# Experiment in all cases: NCI-60 one-dose screen, 48 h (100 = growth as untreated, 0 = no growth, -100 = all killed)
# Details in all cases: 10 µM unless noted
# [1] = tested on: HCT-15 colon
# [2] = tested on: SNB-19 CNS
# [3] = tested on: U251 CNS
# [4] = tested on: PC-3 prostate
# [5] = tested on: SK-MEL-5 melanoma
# [6] = tested on: UACC-62 melanoma
# [7] = tested on: LOX IMVI melanoma
# [8] = tested on: SK-MEL-28 melanoma
# [9] = tested on: SNB-75 CNS
Structure (SMILES),growth [1],growth [2],growth [3],growth [4],growth [5],growth [6],growth [7],growth [8],growth [9]
O=C(CCCCCCNC(=O)C(O)(O)C(F)(F)F)Nc1ncc(-c2ccc(Br)cc2)s1,3.85% (active),2.52% (active),-35.4% (active),10.5% (inactive),-70.3% (active),-52.1% (active),-89.7% (active),3.46% (active),
NC1[C@H]2CN(c3cnc(C(=O)Nc4cc(F)cc5cccnc45)cn3)C[C@@H]12 (some centres undefined),32.2% (inactive),75.2% (inactive),60.7% (inactive),65.7% (inactive),89% (inactive),92.1% (inactive),71.5% (inactive),86.1% (inactive),56.7% (inactive)
NC1C2CCC1CN(c1cnc(C(=O)Nc3cc(F)cc4cccnc34)cn1)C2 (centres undefined),6.16% (active),69.7% (inactive),60.1% (inactive),61.4% (inactive),93.2% (inactive),78.9% (inactive),26.3% (inactive),63.5% (inactive),46.4% (inactive)
OCC(Nc1ncnc2ccc(-c3cnc4cnccn34)cc12)c1ccccc1 (centres undefined),92.3% (inactive),70.6% (inactive),88.5% (inactive),79.9% (inactive),37.5% (inactive),74.1% (inactive),85.2% (inactive),97.8% (inactive),85.6% (inactive)
CCOc1cccc(/C(N)=N/C(N)=N/c2nc3ccccc3s2)c1,49.9% (inactive),87.8% (inactive),58.3% (inactive),46.4% (inactive),92.2% (inactive),81.4% (inactive),13.2% (inactive),105% (inactive),87.9% (inactive)
O=C(Nc1ccc(N2CCOCC2)cc1)Nc1ccc2c(ccn2C(=O)c2cccc(F)c2)c1,78.6% (inactive),46.9% (inactive),41.5% (inactive),49.3% (inactive),69.4% (inactive),42.3% (inactive),23% (inactive),59.2% (inactive),12.3% (inactive)
N#Cc1c(-c2cccs2)c(C#N)c(=O)n(Cc2nc3ccccc3[nH]2)c1N,98.2% (inactive),101% (inactive),94.2% (inactive),97.4% (inactive),95.1% (inactive),90.5% (inactive),100% (inactive),110% (inactive),78.7% (inactive)
Cn1cc(-c2nnc(N)nc2-c2c[nH]c3ccc(Br)cc23)c2cc(Br)ccc21,91.3% (inactive),98.7% (inactive),99.7% (inactive),102% (inactive),101% (inactive),97.7% (inactive),101% (inactive),101% (inactive),82.3% (inactive)
CCNCCOc1ccc(/C(=C(/CC)c2ccc(Cl)cc2)c2ccc(OCCCN(C)C)cc2)cc1,-84.8% (active),-86% (active),-70.7% (active),-56.4% (active),-95.2% (active),-90% (active),-89.2% (active),-94.3% (active),-71.1% (active)
NC(=O)n1c(=O)n(-c2cccc(C(F)(F)F)c2)c(=O)c2cc(-c3ccc(F)cc3F)ccc21,10.1% (inactive),11% (inactive),6.64% (active),-11.8% (active),-59.7% (active),-6.78% (active),-28.3% (active),26.1% (inactive),-18.3% (active)
Cc1ccc2c(n1)C(=O)C(Cl)=C(Nc1ccccc1C(=O)OC(C)(C)C)C2=O,-66.2% (active),80.4% (inactive),71.5% (inactive),67.1% (inactive),45.3% (inactive),79% (inactive),-72.5% (active),34.6% (inactive),98.6% (inactive)
COc1ccc2[nH]cc(/C=N/Nc3ccnc4cc(Cl)ccc34)c2c1,-88.1% (active),-100% (active),-83.3% (active),-86.4% (active),-100% (active),-98.3% (active),-92.7% (active),-100% (active),-94.1% (active)
COC(=O)N1CCN(CCNCc2ccc(NC(=O)c3ccc(C)c(C#Cc4cnc5cccnn45)c3)cc2C(F)(F)F)CC1,6.88% (active),59.6% (inactive),36.2% (inactive),25.5% (inactive),-75.2% (active),39.3% (inactive),-79.5% (active),12% (inactive),17.4% (inactive)
Cc1ccc(/C=N/Nc2nc(Nc3ccccc3)nc(Nc3ccc(S(N)(=O)=O)cc3)n2)cc1,53.5% (inactive),77.6% (inactive),62.6% (inactive),66.8% (inactive),76% (inactive),91.3% (inactive),54.9% (inactive),75.7% (inactive),67.7% (inactive)
C/C=C/CC(C)C(O)[C@H](NC(=O)[C@@H]1CCCN1C(=O)[C@](C)(CC)NC(=O)CCCCCCCCC)C(=O)N[C@@](C)(CC)C(=O)N[C@@H](CCC(N)=O)C(=O)N[C@H](CCC(N)=O)C(=O)NC(C)(C)C(=O)NC(C)(C)C(=O)N[C@@H](CCC(N)=O)C(=O)N[C@H](CC(C)C)C(=O)N[C@H](CO)CC(C)C (some centres undefined),76.9% (inactive) and -9.08% (active),65.8% (inactive) and -98.1% (active),61.2% (inactive) and -77.9% (active),69.8% (inactive) and -63.6% (active),7.02% (active) and -81.2% (active),73.8% (inactive) and -86.4% (active),40.1% (inactive) and -86.6% (active),-42.7% (active) and -100% (active),13.1% (inactive) and -93.4% (active)
CC1(C)CC[C@]2(C(=O)O)CC[C@]3(C)C(=CC[C@@H]4[C@@]5(C)CC[C@H](NOCCCN)C(C)(C)[C@@H]5CC[C@]43C)[C@@H]2C1,64.8% (inactive),93.2% (inactive),69% (inactive),65.3% (inactive),61.2% (inactive),71.4% (inactive),32.4% (inactive),87.4% (inactive),97% (inactive)
O=C(CSc1nnc(-c2ccc(Cl)cc2)n1-c1ccccc1)Nc1ccc(Cl)cc1,81.5% (inactive),59.6% (inactive),32.7% (inactive),61.4% (inactive),82.2% (inactive),76.1% (inactive),10.8% (inactive),71.2% (inactive),-11.2% (active)
CCOC(=O)c1cccc(NC2=C(Cl)C(=O)C(C)=C(C)C2=O)c1,99.3% (inactive),96.5% (inactive),90.9% (inactive),85.6% (inactive),100% (inactive),94.7% (inactive),91.9% (inactive),110% (inactive),104% (inactive)
O=c1oc2ccc(-c3ccc(F)cc3F)cc2c(=O)n1-c1ccc(Br)cc1F,47.4% (inactive),71.7% (inactive),64% (inactive),78.9% (inactive),15% (inactive),21.1% (inactive),88.2% (inactive),77.3% (inactive),73.9% (inactive)
CCOC(=O)c1cccc(NC2=C(Cl)C(=O)c3nc(C)ccc3C2=O)c1,72.2% (inactive),90.8% (inactive),103% (inactive),82% (inactive),98.2% (inactive),95.8% (inactive),65.1% (inactive),103% (inactive),108% (inactive)

Structure (SMILES),growth [1],growth [2],growth [3],growth [4],growth [5],growth [6],growth [7],growth [8],growth [9]
C#CCOc1ccccc1C(OC(=O)c1ccccc1)C(=O)NC(C)(C)C(C)(C)C (centres undefined),78.3% (inactive),95.1% (inactive),87.1% (inactive),60.7% (inactive),80.8% (inactive),66.9% (inactive),91.6% (inactive),101% (inactive),71.4% (inactive)
CCN(CC)S(=O)(=O)c1ccc(-c2nc(C(Cl)Cl)nc3cc(-c4ccc(F)cc4)nn23)cc1,23.3% (inactive),40.2% (inactive),17.7% (inactive),18.6% (inactive),83.3% (inactive),54.2% (inactive),32% (inactive),27.9% (inactive),56.5% (inactive)
C/C(=N/N)c1nnn(-c2ccc(Br)cc2)c1C,103% (inactive),97.9% (inactive),98.6% (inactive),95.8% (inactive),99.6% (inactive),98.1% (inactive),86.2% (inactive),99.2% (inactive),98.1% (inactive)
CC1(C)C=Cc2cc(/C(N)=N/C(N)=N/c3nc4ccccc4s3)ccc2O1,57.7% (inactive),96.6% (inactive),89.8% (inactive),34.7% (inactive),87.9% (inactive),96.7% (inactive),-56.3% (active),108% (inactive),101% (inactive)
CCOC(=O)c1ccc(NC2=C(Cl)C(=O)c3nc(C)ccc3C2=O)cc1,-48.5% (active),68.1% (inactive),63.8% (inactive),48% (inactive),63.6% (inactive),55.5% (inactive),0.747% (active),55.2% (inactive),70.1% (inactive)
CNC(=O)c1cc(N2CCc3cc(NC(=O)Nc4ccc(N5CCN(C)CC5)c(C(F)(F)F)c4)ccc32)ccn1,29.1% (inactive),81.5% (inactive),52.7% (inactive),59.7% (inactive),85.8% (inactive),104% (inactive),-77.5% (active),7.33% (active),75.1% (inactive)
CCOC(=O)C(=O)Nc1ccc2c(ccn2C(=O)c2cccc(F)c2)c1,95.8% (inactive),91.6% (inactive),105% (inactive),99.6% (inactive),96.3% (inactive),93.5% (inactive),96.3% (inactive),99.1% (inactive),74.3% (inactive)
CN1CCN(c2ccc(Nc3nc(NCCCNS(=O)(=O)c4cccc5ccccc45)c4sccc4n3)cc2)CC1,-32.8% (active),35.7% (inactive),-74.4% (active),29.1% (inactive),-95.3% (active),-61% (active),-85.2% (active),-80.9% (active),-36.9% (active)
COc1cc(C(=O)c2cc(C(C)=O)c3c(C)cccn23)cc(OC)c1OC,88.6% (inactive),78.7% (inactive),96.7% (inactive),90.2% (inactive),97.1% (inactive),70.5% (inactive),96.7% (inactive),103% (inactive),64.6% (inactive)
O=C(CCCCCCNC(=O)C(O)(O)C(F)(F)F)Nc1ncc(-c2ccccc2)s1,2.35% (active),6.24% (active),-62.6% (active),22.7% (inactive),-67.2% (active),-76.6% (active),-78.2% (active),-19.6% (active),35.1% (inactive)
O=c1c2ccccc2cc2n1CCN=C2c1ccccc1,96.6% (inactive),94.8% (inactive),97% (inactive),96.5% (inactive),99.5% (inactive),96% (inactive),101% (inactive),112% (inactive),94.9% (inactive)
CC1=C(C)C(=O)C(Nc2ccc(C)c(C)c2)=C(Br)C1=O,92.3% (inactive),97.4% (inactive),102% (inactive),85% (inactive),89.1% (inactive),96.4% (inactive),-54.6% (active),111% (inactive),73.2% (inactive)
COc1ccc(/C=N/NC(=O)c2c(N)nn(C)c2Nc2ccccc2)cc1,19.1% (inactive),36.8% (inactive),33.3% (inactive),55.9% (inactive),57.2% (inactive),23.7% (inactive),18.9% (inactive),57.5% (inactive),35.1% (inactive)
COc1ccc2c(c1)c(-c1nnc(N)nc1-c1c[nH]c3ccc(F)cc13)cn2C,27.7% (inactive),45.2% (inactive),34.5% (inactive),51.2% (inactive),35.4% (inactive),35.9% (inactive),42.7% (inactive),67.5% (inactive),24.3% (inactive)
Clc1ccc2c(N/N=C/c3c[nH]c4ccccc34)ccnc2c1,-82.7% (active),-92.4% (active),-84.1% (active),-81% (active),-98.4% (active),-61.7% (active),-92.9% (active),-92.7% (active),-96.2% (active)
CN1CCN(CC#CCn2c3c(c4ccccc42)C[C@]2(C)[C@H]4CC=C5[C@@H]6CC(C)(C)CC[C@]6(C(=O)N6CCOCC6)CC[C@@]5(C)[C@]4(C)CC[C@H]2C3(C)C)CC1,28.4% (inactive),83% (inactive),43.4% (inactive),56.7% (inactive),95.7% (inactive),103% (inactive),-46.1% (active),92.1% (inactive),
N#Cc1nc(-c2ccccc2)oc1N1CCC(C2(C(F)(F)F)N=N2)CC1,102% (inactive),102% (inactive),97.5% (inactive),97% (inactive),99.2% (inactive),93.4% (inactive),97.1% (inactive),119% (inactive),98.7% (inactive)
COc1ccccc1N1CCN(C2=C(Cl)C(=O)c3ncccc3C2=O)CC1,55.5% (inactive),88.8% (inactive),102% (inactive),79% (inactive),96.4% (inactive),83% (inactive),50.2% (inactive),98.4% (inactive),86% (inactive)
CCN(CC)CCOc1ccc(C(=C(c2ccccc2)C2CCCC2)c2ccc(OCCN(CC)CC)cc2)cc1,-70.2% (active),14.6% (inactive),20.5% (inactive),14.6% (inactive),-82.4% (active),-74.7% (active),-56.6% (active),29% (inactive),10.3% (inactive)
